Reference: PubChem BioAssay (NCI)
This is part of a sample that, as a whole, favours compounds with a hit. Of some 83,000 tested, about 20% had one in any assay.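 Values shown are percent growth following 48 h exposure of cells in 96-well plates to a single concentration of compound; below 10 was considered active.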 A number with no mark means an inactive call. Activity calls are given as the source filed them.

Each compound was assayed on HL-60(TB) leukemia (assay: NCI-60 one-dose screen, 48 h (100 = growth as untreated, 0 = no growth, -100 = all killed)). Details: 10 µM unless noted.

| SMILES | growth |
| --- | --- |
| COc1ccc(CNc2c3ccccc3nc3ccccc23)cc1OC | 12.7% |
| c1ccc2c(-c3nc(-c4c[nH]c5ccncc45)cs3)c[nH]c2c1 | 45.9% |
| CN(C)C(=S)N=Nc1c(O)[nH]c2ccccc12 | -40.3% (active) |
| CCOC(=O)c1nn(C2CCCCO2)c2ccc(NS(=O)(=O)c3ccc(C)cc3)cc12 (configuration not stated) | 97.6% |
| COc1cc(/C=C/C(=O)c2cccc(-n3cc(-c4cc(OC)c(OC)c(OC)c4)[nH]c3=O)c2)cc(OC)c1OC | -18.5% (active) |
| COc1cc(C(=O)/C=C/c2c(-c3cccs3)nc3sccn23)cc(OC)c1OC | 1.04% (active) |
| C=C1C(=O)O[C@H]2[C@H]1CC/C(COC(=O)/C=C\C(=O)NCc1ccc(Cn3c(=O)sn(-c4ccccc4)c3=O)cc1)=C\CC[C@@]1(C)O[C@@H]21 | -3.22% (active) |
| Cc1c2cnccc2c(C)c2c1c1cc(C#N)ccc1n2C | -48.8% (active) |
| CCCCCCCCCCCCS(=O)CC(C)O (configuration not stated) | 99% |
| c1ccc(-c2nc(Nc3ccc(-c4nc5ccccc5[nH]4)cc3)nc(N3CCOCC3)n2)cc1 | -32.7% (active) |
| COc1ccc(C(=O)COc2cccc(/C=C3\CSc4ccc(C)cc4C3=O)c2)cc1 | 45.6% |
| CC(NC(=O)Oc1cccc2ccccc12)c1ccccc1 (configuration not stated) | 44.8% |
| COC(=O)CNS(=O)(=O)c1ccc2c(c1)Cc1cc(S(=O)(=O)NCC(=O)OC)ccc1-2 | 98.5% |
| COc1c(B(O)O)cccc1-c1cc(C)c2c(ccc3[nH]ncc32)n1 | 23.8% |
| COc1cc(-c2cc3cc(O)ccc3oc2=O)cc(OC)c1OC | 85% |
| COc1ccc2nc(-c3ccc(-c4noc(-c5cc(OC)c(OC)c(OC)c5)n4)cc3)[nH]c2c1 | 74.4% |
| Clc1ccc(/C=C/c2cc(N3CCOCC3)c3cc(Cl)c(Cl)cc3n2)cc1 | -16.3% (active) |
| CC1(C)NC2=C(C(Nc3cccnc3)N1)C(c1ccc([N+](=O)[O-])cc1)C(C(=O)c1ccc(N=[N+]=[N-])cc1)O2 (configuration not stated) | 104% |
| CSc1nnc2c(=O)n(C)c(=O)n(C)c2n1 | 161% |

| SMILES | growth |
| --- | --- |
| Cc1c2c[n+](C(C)C)ccc2c(C)c2c1[nH]c1ccccc12 | 14.4% |
| COc1cc2c(cc1OCCCCn1c(-c3cc(=O)c4ccccc4o3)nc3ccccc31)N=C[C@@H]1CCCN1C2=O | 91.2% |
| Sc1ccc(Nc2c3ccccc3nc3ccccc23)cc1 | 31.7% |
| Cc1cc(N2CCCC2)nc(NC2CCCC(Nc3ccnc4cc(Cl)ccc34)C2)n1 (configuration not stated) | -68.5% (active) |
| O=c1cc(N2CCOCC2)oc2c(-c3ccc4c(c3)OCCO4)csc12 | 4.41% (active) |
| CCN(CC)CCCCCCNc1cccc2cc(Br)cnc12 | -51.7% (active) |
| CCOc1c(OC)cc2c(c1O)C(=O)N[C@@H]1[C@@H](O)[C@@H](O)[C@H](O)C[C@@H]21 | 100% |
| C=C(C)C(C(=O)OCC)(C(=O)OCC)C(C)C | 118% |
| CC1=NN(c2ccc(Cl)cc2)CC1(C)N=O (configuration not stated) | 38.5% |
| C[C@H]1[C@H]2C3=CC[C@@H]4[C@@]5(C)C/C(=C/c6ccco6)C(=O)C(C)(C)[C@@H]5CC[C@@]4(C)[C@]3(C)CC[C@@]2(C(=O)N2CCOCC2)CC[C@@H]1C | 14.7% |
| COc1ccc(C(=O)c2cc(C)c(OC)c(C)c2)c(OC)c1N(C(=O)CCl)C(=O)CCl | -42.3% (active) |
| O=C(/C=C/c1ccccc1)Nc1ncc(Cc2ccccc2Cl)s1 | -10.1% (active) |
| O=C(NC1CCN(Cc2ccccc2)CC1)c1cc(-c2cccnc2)nc2ccc(Cl)cc12 | 73.9% |
| O=C(C[n+]1cccc(Br)c1)c1ccc2c(c1)CCCC2 | 83.6% |
| CNS(=O)(=O)Nc1nccc(Cc2c(C)c3ccc(Oc4ncccn4)cc3oc2=O)c1F | 27.9% |
| COc1cccc2c1C(=O)c1c(O)c3c(c(O)c1C2=O)C[C@](O)(C(=O)CO)C[C@H]3O[C@@H]1C[C@@H](NC(=O)CCCCCN(C)C2(c3ccc(F)cc3)CC3CCC2C3)[C@H](O)[C@@H](C)O1 (some centres not stated) | 84.9% |
| CCCCCCCCCCCCCCCCOc1ccccc1NC(=O)CC(C)=O | 98% |
| CC1=C([Se]CC(OC(=O)CC[Se]c2ccccc2)C(=O)NC(C)(C)C)C(=O)c2ccccc2C1=O (configuration not stated) | -43.2% (active) |
